Where a structure was tested more than once in an assay, its records may differ in their call. Activity calls are given as the source filed them. The calls were made as follows: active = hit-call score of the fitted dose curve at least 0.9, where 1 is the maximum; inactive = score below 0.9.
Assay: ATG_TCF_b_cat_CIS: Attagene CIS-FACTORIAL HepG2 Assay for human T-Cell-Factor with beta-catenin (TCF/b-cat) (AID 2282965)
Conditions: HepG2 TCF/beta-catenin cis-reporter transcription, actives raise or lower the signal
Experimental: ATG_CIS is a cell-based, multiplexed-readout assay that uses HepG2, a human liver cell line, with measurements taken at 24 hours after chemical dosing in a 24-well plate.ATG_TCF_b_cat_CIS is one of 52 assay component(s) measured or calculated from the ATG_CIS assay. It is designed to make measurements of mRNA induction, a form of inducible reporter, as detected with fluorescence intensity signals by Reverse transcription polymerase chain reaction (RT-PCR) and Capillary electrophoresis technology.Data from the assay component ATG_TCF_b_cat_CIS was analyzed into 1 assay endpoint. This assay endpoint, ATG_TCF_b_cat_CIS, was analyzed with bidirectional fitting relative to DMSO as the negative control and baseline of activity. Using a type of inducible reporter, measures of mRNA for gain or loss-of-signal activity can be used to understand the reporter gene at the transcription factor-level as they relate to the gene TCF7 and TCF7L2 and LEF1 and TCF7L1. Furthermore, this assay endpoint can be referred to as a primary readout, because this assay has produced multiple assay endpoints where this one serves a reporter gene function. To generalize the intended target to other relatable targets, this assay endpoint is annotated to the dna binding intended target family, where the subfamily is HMG box protein.
Human liver HepG2 cells are transiently transfected with multiple reporter transcription units (MRTUs) in 6-well plates using FuGene 6 reagent (Roche; 3 ml FuGene/1 mg DNA). The MRTU constructs are regulated by a cis-regulating element (promoter). […] A major difference between the CIS and TRANS system is that in CIS activities of endogenous TFs are measured, whereas the TRANS assay evaluates changes in activities of exogenous, chimeric NR-Gal4 proteins. […] At the end of 24 hour incubation, total RNA was isolated using TriZol reagent (Invitrogen). The isolated RNA is then reverse-transcribed using oligo(dT) primer and Mo-MLV reverse transcriptase (Invitrogen) with DNAse I (Ambion) treatment for 30 min. The one-tenth of the produced cDNA was amplified by PCR using Taq DNA polymerase (Invitrogen) and two reporter sequence-specific primers. The PCR products were fluorescently labeled by primer extension with 6-arboxyfluorescein (6-FAM) 5'-labeled reporter sequence-specific primer (2 min at 95 C, 20 s at 68 C and 10 min at 72 C) and these products were digested with 5U of HpaI (New England Biolabs) for 2h at 37 C. The fragments were purified using Qiaquick PCR columns (Qiagen), analyzed on an ABI 3130xL genetic analyzer (Applied Biosystems) with peak positions identified by using a set of X-rhodamine (ROX)-labeled MapMarker1000 molecular weight standards (BioVentures). The raw capillary electrophoresis data was processed using Attagraph software (Attagene).
In the case of `Nc1c(Cl)cc([N+](=O)[O-])cc1Cl`, the outcome is reported as “inactive”. With `Cc1ccn2nc(S(=O)(=O)Nc3c(F)cccc3F)nc2n1` the outcome was “inactive”. With `CC(C)N(C(=O)SCC(Cl)=C(Cl)Cl)C(C)C` the outcome was “inactive”. With `Cc1nn(-c2cc(NS(C)(=O)=O)c(Cl)cc2Cl)c(=O)n1C(F)F` the outcome was “inactive”. With `CCOP(=O)(NC(C)C)Oc1ccc(SC)c(C)c1` (stereo not given) the outcome was “inactive”. With `Nc1nc(N)nc(NC2CC2)n1` the outcome was “inactive”. With `CC[C@H](C)[C@H]1O[C@]2(C=C[C@@H]1C)C[C@@H]1C[C@@H](C/C=C(\C)[C@@H](O[C@H]3C[C@H](OC)[C@@H](O[C@H]4C[C@H](OC)[C@@H](NC)[C@H](C)O4)[C@H](C)O3)[C@@H](C)/C=C/C=C3\CO[C@@H]4[C@H](O)C(C)=C[C@@H](C(=O)O1)[C@]34O)O2` the outcome was “inactive”. For `O=[N+]([O-])c1cc(C(F)(F)F)c(Cl)c([N+](=O)[O-])c1Nc1ncc(C(F)(F)F)cc1Cl`, the AC50 was 16.1 µM (active) and the outcome was “inactive”. For `CCc1cccc(CC)c1N(COC)C(=O)CCl`, the outcome was “inactive”. With `CSc1nnc(C(C)(C)C)c(=O)n1N` the outcome was “inactive”. With `CN(C)NC(=O)CCC(=O)O` the outcome was “inactive”. For `CCOP(=S)(Oc1cnc(C(C)(C)C)nc1)OC(C)C` (stereo not given), the outcome was “inactive”. With `CCC(=O)Nc1ccc(Cl)c(Cl)c1` the outcome was “inactive”. For `CSc1nc(NC(C)C)nc(NC(C)C)n1`, the outcome was “inactive”. For `COc1cccc(C(=O)NN(C(=O)c2cc(C)cc(C)c2)C(C)(C)C)c1C`, the outcome was “inactive”. For `C=C(C)[C@H]1Cc2c(ccc3c2O[C@@H]2COc4cc(OC)c(OC)cc4[C@@H]2C3=O)O1`, the outcome was “inactive”. With `CCOP(=S)(OCC)Oc1cc(C)nc(C(C)C)n1` the outcome was “inactive”. With `O=C(O)c1cc(Oc2ccc(C(F)(F)F)cc2Cl)ccc1[N+](=O)[O-]` the outcome was “inactive”. For `S=C1NCCN1`, the outcome was “inactive”. In the case of `CSC1=N[C@@](C)(c2ccccc2)C(=O)N1Nc1ccccc1`, the outcome is reported as “inactive”. In the case of `CCOP(=O)(SC(C)CC)N1CCSC1=O` (stereo not given), the outcome is reported as “inactive”. In the case of `C[N+]1(C)CCCCC1`, the outcome is reported as “inactive”. For `CCOP(=S)(OCC)Oc1ccc2c(C)c(Cl)c(=O)oc2c1`, the outcome was “inactive”. With `FC(F)C(F)(F)OCC(Cn1cncn1)c1ccc(Cl)cc1Cl` (stereo not given) the outcome was “inactive”. In the case of `CCc1cnc(C2=NC(C)(C(C)C)C(=O)N2)c(C(=O)O)c1` (stereo not given), the outcome is reported as “inactive”. With `CCOC(=O)CC(SP(=O)(OC)OC)C(=O)OCC` (stereo not given) the outcome was “inactive”. With `CCOP(=O)(OCC)Oc1cc(C)nc(C(C)C)n1` the outcome was “inactive”. For `CCOP(=S)(OCC)SCCSCC`, the outcome was “inactive”. In the case of `N#CSCSC#N`, the outcome is reported as “inactive”. In the case of `CNC(=O)ON=C(C)SC`, the outcome is reported as “inactive”. For `CC1(C(=O)Nc2ccc(O)c(Cl)c2Cl)CCCCC1`, the outcome was “inactive”. With `CNC(=O)ON=C(SC)C(=O)N(C)C` the outcome was “inactive”. In the case of `COP(=O)(OC)OC(Br)C(Cl)(Cl)Br` (stereo not given), the outcome is reported as “inactive”. In the case of `CCCCOC(=O)[C@@H](C)Oc1ccc(Oc2ccc(C#N)cc2F)cc1`, the outcome is reported as “inactive”. With `O=c1ccc(=O)[nH][nH]1` the outcome was “inactive”. In the case of `CC(C)[C@H](C(=O)O[C@H](C#N)c1cccc(Oc2ccccc2)c1)c1ccc(Cl)cc1`, the outcome is reported as “inactive”. For `CNc1cnn(-c2cccc(C(F)(F)F)c2)c(=O)c1Cl`, the outcome was “inactive”. With `COc1cc(OC)nc(Sc2cccc(Cl)c2C(=O)O)n1` the outcome was “inactive”. In the case of `CON=C(C(=O)OC)c1ccccc1CON=C(C)c1cccc(C(F)(F)F)c1`, the outcome is reported as “inactive”.

— PubChem BioAssay (EPA / NIEHS)
